Records with an inconclusive call do not appear. Active and inactive are the calls of the source. How the source made its calls: active means hit-call score of the fitted dose curve at least 0.9, where 1 is the maximum; inconclusive means response in the unintended direction; inactive means score below 0.9.
Molecular target: human Phosphoinositide 3-kinase alpha (PI3Ka), PIK3CA (gene 5290) (UniProt P42336)
Test: NVS_ENZ_hPI3Ka: NovaScreen (NVS) Enzymatic Assay for human Phosphoinositide 3-kinase alpha (PI3Ka) (AID 2283196)
Method in brief: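 Recombinant human PI3Kα with fluorescent substrate, 1 h, product separated by electrophoretic mobility shift; 25 uM duplicate screen, hits (e.g., 30% inhibition) retested singly up to 50 uM; loss of signal vs DMSO.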

Chain of human Phosphoinositide 3-kinase alpha (PI3Ka), PIK3CA (gene 5290) (P42336 whole entry, looked up): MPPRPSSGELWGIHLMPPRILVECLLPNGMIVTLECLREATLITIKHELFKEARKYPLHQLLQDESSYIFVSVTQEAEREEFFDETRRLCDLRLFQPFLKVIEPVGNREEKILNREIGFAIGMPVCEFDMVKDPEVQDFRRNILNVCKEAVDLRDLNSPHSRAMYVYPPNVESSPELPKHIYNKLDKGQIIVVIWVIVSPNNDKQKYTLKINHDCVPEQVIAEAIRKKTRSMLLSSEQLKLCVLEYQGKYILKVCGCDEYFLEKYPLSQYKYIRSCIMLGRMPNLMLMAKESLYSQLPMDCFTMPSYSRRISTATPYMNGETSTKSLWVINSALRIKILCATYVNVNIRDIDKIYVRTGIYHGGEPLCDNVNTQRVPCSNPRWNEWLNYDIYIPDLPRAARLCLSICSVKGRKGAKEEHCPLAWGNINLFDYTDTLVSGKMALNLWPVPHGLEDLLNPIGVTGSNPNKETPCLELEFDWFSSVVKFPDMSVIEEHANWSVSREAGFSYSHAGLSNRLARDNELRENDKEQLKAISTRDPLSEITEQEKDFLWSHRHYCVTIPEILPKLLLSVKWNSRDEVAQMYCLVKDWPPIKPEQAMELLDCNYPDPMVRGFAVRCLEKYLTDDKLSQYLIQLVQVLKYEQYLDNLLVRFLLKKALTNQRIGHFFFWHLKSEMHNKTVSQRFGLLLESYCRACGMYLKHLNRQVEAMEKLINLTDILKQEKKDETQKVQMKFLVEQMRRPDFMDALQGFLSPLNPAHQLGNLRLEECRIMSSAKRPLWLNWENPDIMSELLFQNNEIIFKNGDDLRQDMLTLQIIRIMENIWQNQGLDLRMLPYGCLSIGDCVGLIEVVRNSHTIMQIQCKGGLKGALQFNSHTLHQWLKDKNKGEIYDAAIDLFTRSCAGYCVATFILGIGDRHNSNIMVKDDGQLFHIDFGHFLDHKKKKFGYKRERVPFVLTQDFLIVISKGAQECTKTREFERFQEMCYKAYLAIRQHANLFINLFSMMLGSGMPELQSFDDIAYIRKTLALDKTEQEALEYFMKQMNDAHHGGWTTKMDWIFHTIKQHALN

Question: Which outcome does the source give for `C=CC(=O)NC(C)(C)CC(C)=O` here?
Answer: The outcome was “inactive”.

Question: Which outcome does the source give for `CC[N+](CC)(CC)CC` here?
Answer: Its outcome is “inactive”.

Question: Which outcome does the source give for `CCC(C)(C#N)N=NC(C)(C#N)CC` (stereo unspecified) here?
Answer: The outcome was “inactive”.

Question: With `Cc1cc(C(C)(C)c2ccc(O)c(C)c2)ccc1O` as the molecule, how does the AC50 read?
Answer: The AC50 was 5.25 µM (active).

Question: Which outcome does the source give for `O=C(O)C1(c2ccc3c(c2)OC[C@H](Cc2ccc(-c4ccccc4)cc2)[C@H]3O)CCCC1` here?
Answer: The outcome was “inactive”.

Question: For `O=C1c2ccccc2C(=O)C1C(=O)C(c1ccccc1)c1ccc(Cl)cc1` (stereo unspecified), which AC50 is on record?
Answer: The AC50 was 16.8 µM (active).

Question: Which AC50 does the source give for `Nc1c(Oc2ccccc2)cc(O)c2c1C(=O)c1ccccc1C2=O` here?
Answer: Its AC50 is 3.26 µM (active).

Question: How did the outcome turn out when `Nc1nc(N)nc(Cl)n1` was run?
Answer: Its outcome is “inactive”.

Question: How did the outcome turn out when `C=CCCl` was run?
Answer: The outcome was “inactive”.

Question: `CCOC(=O)CCN(SN(C)C(=O)Oc1cccc2c1OC(C)(C)C2)C(C)C` was tested. Which outcome did it give?
Answer: The outcome was “inactive”.

Molecular target: human Phosphatase and Tensin Homolog (PTEN), PTEN (gene 5728) (UniProt P60484)
Sequence (P60484 whole entry, looked up): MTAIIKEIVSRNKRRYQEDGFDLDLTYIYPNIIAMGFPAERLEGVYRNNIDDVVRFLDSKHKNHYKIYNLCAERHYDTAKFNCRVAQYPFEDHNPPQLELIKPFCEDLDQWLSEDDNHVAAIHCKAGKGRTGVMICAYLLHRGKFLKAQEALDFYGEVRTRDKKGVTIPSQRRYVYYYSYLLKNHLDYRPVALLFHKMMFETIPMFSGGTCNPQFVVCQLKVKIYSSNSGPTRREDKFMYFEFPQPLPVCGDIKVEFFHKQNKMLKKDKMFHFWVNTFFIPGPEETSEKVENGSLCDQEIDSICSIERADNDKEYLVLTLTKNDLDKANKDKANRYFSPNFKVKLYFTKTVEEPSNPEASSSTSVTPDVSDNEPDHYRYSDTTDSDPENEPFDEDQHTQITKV
Test: NVS_ENZ_hPTEN: NovaScreen (NVS) Enzymatic Assay for human Phosphatase and Tensin Homolog (PTEN) (AID 2283203)
Method in brief: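 Cell-free recombinant human PTEN with fluorescent substrate; product separated by electrophoretic mobility shift and read by fluorescence 1 h after dosing. Primary screen in duplicate at 25 uM, actives followed in concentration series versus DMSO.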

Question: For `C[C@]12CC[C@@H](O)C[C@@H]1CC[C@@H]1[C@@H]2CC[C@]2(C)C(=O)CC[C@@H]12`, which outcome is on record?
Answer: Its outcome is “inactive”.

Question: `COc1nn(C(=O)NS(=O)(=O)c2ccccc2OC(F)(F)F)c(=O)n1C` was tested. Which AC50 did it give?
Answer: The AC50 was 9.29 µM (active).

Question: For `COCC(=O)N(c1c(C)cccc1C)[C@H](C)C(=O)OC`, which outcome is on record?
Answer: Its outcome is “inactive”.

Question: For `CC(C)(COCC1CO1)COCC1CO1` (stereo unspecified), which outcome is on record?
Answer: Its outcome is “inactive”.

Question: Which AC50 does the source give for `CCCCCCCCCCCCOS(=O)(=O)O` here?
Answer: The AC50 was 21.6 µM (active).

Question: With `Cc1ccccc1OP(=O)(Oc1ccccc1C)Oc1ccccc1C` as the molecule, how does the AC50 read?
Answer: The AC50 was 45.1 µM (active).

Question: `Clc1cccc(Cl)c1Cl` was tested. Which outcome did it give?
Answer: Its outcome is “inactive”.

Question: How did the outcome turn out when `OC(Cc1ccccc1Cl)(Cn1[nH]cnc1=S)C1(Cl)CC1` (stereo unspecified) was run?
Answer: The outcome was “inactive”.

Question: With `Cc1ccccc1OP(=O)(Oc1ccccc1)Oc1ccccc1` as the molecule, how does the AC50 read?
Answer: Its AC50 is 44.9 µM (active).

Question: How did the AC50 turn out when `O=C1c2ccccc2C(=O)C1C(=O)C(c1ccccc1)c1ccc(Cl)cc1` (stereo unspecified) was run?
Answer: The AC50 was 15.2 µM (active).

Question: With `Nc1c(Oc2ccccc2)cc(O)c2c1C(=O)c1ccccc1C2=O` as the molecule, how does the outcome read?
Answer: Its outcome is “inactive”.

Question: For `CCCCC(CC)COC(=O)Cl` (stereo unspecified), which AC50 is on record?
Answer: Its AC50 is 4.14 µM (active).

Question: How did the outcome turn out when `Cc1cccc(OP(=O)(Oc2cccc(C)c2)Oc2cccc(C)c2)c1` was run?
Answer: Its outcome is “inactive”.

Molecular target: Tyrosine-protein phosphatase non-receptor type 12 (Homo sapiens) (UniProt Q05209)
Sequence (Q05209 whole entry, looked up): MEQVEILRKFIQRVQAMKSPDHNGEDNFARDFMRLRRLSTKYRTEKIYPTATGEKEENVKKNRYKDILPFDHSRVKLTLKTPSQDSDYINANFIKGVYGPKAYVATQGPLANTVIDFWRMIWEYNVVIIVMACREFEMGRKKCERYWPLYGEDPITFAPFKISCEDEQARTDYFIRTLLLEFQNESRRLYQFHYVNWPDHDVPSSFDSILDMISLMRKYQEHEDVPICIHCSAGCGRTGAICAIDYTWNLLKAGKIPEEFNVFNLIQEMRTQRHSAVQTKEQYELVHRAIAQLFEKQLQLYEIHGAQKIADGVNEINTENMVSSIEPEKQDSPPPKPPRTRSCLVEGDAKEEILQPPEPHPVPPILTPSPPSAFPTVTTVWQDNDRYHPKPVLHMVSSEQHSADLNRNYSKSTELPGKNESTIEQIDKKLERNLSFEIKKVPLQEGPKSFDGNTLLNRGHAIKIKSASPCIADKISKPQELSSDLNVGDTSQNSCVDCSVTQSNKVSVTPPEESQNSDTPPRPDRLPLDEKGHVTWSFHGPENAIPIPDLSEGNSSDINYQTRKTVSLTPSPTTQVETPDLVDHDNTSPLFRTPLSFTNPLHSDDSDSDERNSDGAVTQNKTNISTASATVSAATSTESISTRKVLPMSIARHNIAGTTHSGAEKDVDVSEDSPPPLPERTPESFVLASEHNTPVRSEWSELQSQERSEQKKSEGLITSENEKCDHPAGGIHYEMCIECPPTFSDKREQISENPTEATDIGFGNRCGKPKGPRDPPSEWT
Test: NVS_ENZ_hPTPN12: NovaScreen (NVS) Enzymatic Assay for human Protein Tyrosine Phosphatase Non-receptor Type 12 (PTPN12) (AID 2283204)
Method in brief: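 Single-concentration duplicates (25 uM) preceded singleton concentration-response up to 50 uM for chemicals passing threshold. Cell-free recombinant PTPN12 activity was read 1.33 h after dosing via fluorescence after mobility-shift separation; loss of signal versus DMSO.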

Question: With `COc1nn(C(=O)NS(=O)(=O)c2ccccc2OC(F)(F)F)c(=O)n1C` as the molecule, how does the AC50 read?
Answer: The AC50 was 5.64 µM (active).

Question: Which outcome does the source give for `Clc1cccc(Cl)c1Cl` here?
Answer: The outcome was “inactive”.

Question: Which AC50 does the source give for `O=C1c2ccccc2C(=O)C1C(=O)C(c1ccccc1)c1ccc(Cl)cc1` (stereo unspecified) here?
Answer: Its AC50 is 20 µM (active).
